# Assay results reported in PubChem BioAssay AID463173 (ICCB-Longwood Screening Facility, Harvard Medical School, 2010).
# Hit rate of the full screen: of about 52,000 compounds, about 4,300 (8.3%) were called active. Cut-off read from the data, not from the text of the source: active = survival mostly below about 52% (no sharp cut-off); inactive = mostly above about 56%. The entries come from a sample that favours actives as a whole.
# Test system: DeltatarO mutant
# Test: growth inhibition of S. aureus wild type versus tarO mutant, primary screen, teichoic acid synthesis inhibitors, RN4220, OD600 (AID 463173)
# Conditions: OD600, 18 h, active compounds read low, screened at 18.75 µg/mL (by protocol)
row,Structure (SMILES),survival
1,O=C(Cn1nc(C(F)(F)F)c2c1CCCC2)Nc1ccc(F)c(Cl)c1,62% (inactive)
2,COc1ccc(NS(=O)(=O)c2nnc(NC(=O)c3ccccc3F)s2)cc1,72% (inactive)
3,COc1ccc(-c2nc3ccccc3o2)cc1NC(=O)C(C)(C)Oc1ccc(Br)cc1,4% (active)
4,O=C(NCCc1ccccc1)C(=O)Nc1cccc(Br)c1,68% (inactive)
5,Cc1nnc(NC(=O)c2ccccc2)s1,71% (inactive)
6,Cn1c(=O)c2ccccc2n2c(CCC(=O)N3CCN(c4cccc(Cl)c4)CC3)nnc12,82% (inactive)
7,COc1ccc(-n2cc(C(=O)OCc3ccc(F)c(F)c3)c3ccccc3c2=O)cc1,98% (inactive)
8,CCOC(=O)C(CC)Sc1nnc2[nH]c(=O)cc(C)n12 (stereo not given),52% (active)
9,COc1ccc(NC(=O)c2cc(S(=O)(=O)N3CCOCC3)ccc2OC)cc1,89% (inactive)
10,Cc1nc2ccccn2c(=O)c1NC(=O)c1ccc(C(F)(F)F)cc1,0% (active)
11,CN(C)C(=O)c1ccc(NC(=O)Cn2nc(-c3ccccc3)c3ccccc3c2=O)cc1,39% (active)
12,COc1ccc(NC(=O)c2c(NC(=O)COc3ccc(Cl)cc3)sc3c2CCCCC3)cc1,135% (inactive)
13,Cc1cccc(C(=O)N2CCc3cc(CNS(=O)(=O)c4cccs4)ccc32)c1,74% (inactive)
14,CCC(C)(C)n1nnnc1C(C(C)C)N(Cc1cccnc1)Cc1ccco1 (stereo not given),78% (inactive)
15,Cc1cccn2c(=O)c(C(=O)N3CCN(c4ccccc4)CC3)cnc12,49% (inactive)
16,CC(C)(C)C(=O)N1CCCC(c2nc3c(nnn3Cc3ccc(C(C)(C)C)cc3)c(=O)[nH]2)C1 (stereo not given),1% (active)
17,CCN(CC)c1cc(C)c2cc(NC(=O)c3ccccc3Cl)ccc2n1,55% (inactive)
18,CC(=O)c1cccc(NC(=O)CSc2nnc3ccc(-c4ccc(Br)cc4)nn23)c1,75% (inactive)
19,COc1ccc(NC(=O)Cn2c(=O)n(-c3cccc(C)c3)c(=O)c3c2c2cc(C)ccc2n3C)cc1OC,79% (inactive)
20,CCN(Cc1ccccc1)C(=O)c1cc2c(=O)[nH]c3ccc(C)cc3c2s1,49% (inactive)
21,Cc1c(Cl)cccc1-n1ncc(C(=O)Nc2ccc3c(c2)OCCO3)c1C1CCN(C(=O)OC(C)(C)C)CC1,102% (inactive)
22,Cc1ccc(CNC(=O)CC(C)S(=O)(=O)c2cc3c(cc2C)NC(=O)CO3)cc1 (stereo not given),89% (inactive)
23,Cc1ccc(-n2c(=O)c3c(cnn3C)n(CC(=O)Nc3cccc(Cl)c3)c2=O)cc1,55% (active)
24,Cc1ccc2c(CNCC(C)c3ccccc3)c(C(=O)O)n(Cc3ccccc3C)c2c1 (stereo not given),70% (inactive)

row,Structure (SMILES),survival
1,CCCNC(=O)CSc1nc2ccccc2nc1Cc1ccc(Cl)cc1,74% (inactive)
2,O=C(Cn1ncc2c3ccccc3n(Cc3cccc(Cl)c3)c2c1=O)NCc1cccs1,99% (inactive)
3,CNS(=O)(=O)c1cn(CC(=O)N2CCN(c3ccccc3F)CC2)cc1S(=O)(=O)NC,71% (inactive)
4,CCN(CC)CC(=O)Oc1ccc(NC2=NS(=O)(=O)c3ccccc32)cc1,96% (inactive)
5,Cc1nn(S(=O)(=O)c2ccc(F)cc2)c(C)c1S(=O)(=O)N1CCC(C)CC1,-1% (active)
6,Cc1ccccc1Cn1c(CCCNC(=O)C2CCCCC2)nc2ccccc21,90% (inactive)
7,N#CC(=C1CCN(Cc2ccccc2)CC1)c1ccccc1,85% (inactive)
8,CCN1CCN(CCCNC(=O)c2cc3c(s2)-c2ccccc2OC3)CC1,88% (inactive)
9,Cc1ccc2sc(NC(=O)c3ccc4c(c3)OCCO4)nc2c1C,92% (inactive)
10,CC(CCc1ccccc1)NC(=O)CSc1n[nH]c(-c2ccccc2Cl)n1 (stereo not given),54% (inactive)
11,COc1ccc(-c2nn(-c3ccc(C)c(Cl)c3)c3c2cnc2cc(OC)c(OC)cc23)cc1,94% (inactive)
12,CCN1CCN(CCCNC(=O)Cn2c(-c3cccs3)cc3ccccc32)CC1,78% (inactive)
13,CC(=O)c1ccc(N2CCN(C(=O)NCc3noc4ccc(C)cc34)CC2)cc1,45% (inactive)
14,O=C(NCc1ccc2c(c1)OCO2)c1ccc2c(c1)N(Cc1ccccc1)C(=O)c1ccccc1S2=O (stereo not given),83% (inactive)
15,COc1cccc(C2C=C(c3ccc(C)cc3)Nc3c(C(=O)Nc4ccc(F)cc4)cnn32)c1OC (stereo not given),0% (active)
16,CC(C)NC(=O)C1CCN(C(=O)NCc2ccccc2)CC1,93% (inactive)
17,Cc1nnc(SCC#N)n1C,92% (inactive)
18,Cc1c(Cl)cccc1-c1ccc(C(=O)Nc2ccc3oc(-c4cccnc4)nc3c2)o1,55% (inactive)
19,Cc1cccc(CN2C(=O)c3ccccc3Sc3ccc(C(=O)N4CCCC4)cc32)c1,83% (inactive)
20,Cc1nc(-c2ccc(Cl)cc2)sc1CCNC(=O)C(=O)Nc1ccccc1C#N,80% (inactive)
21,COc1ccc(-c2cc(C(=O)NCCc3ccc(OC)c(OC)c3)c3ccccc3n2)cc1,48% (active)
22,Cc1ccc(-c2cc(C(=O)Oc3ccc(C#N)cc3)no2)cc1,97% (inactive)
23,CCc1ccccc1N1C(=O)N(Cc2ccc(C#N)cc2)c2ccccc2S1(=O)=O,120% (inactive)
24,CCN1C(=O)C(O)(C(C)C(=O)c2ccccc2)c2ccccc21 (stereo not given),57% (inactive)

row,Structure (SMILES),survival
1,COCCCNS(=O)(=O)c1cc(-c2onc(C)c2C)ccc1OC,115% (inactive)
2,CCOC(=O)c1cc(OC(=O)c2cccc(F)c2)n(-c2ccccc2)n1,61% (inactive)
3,Cc1ccc(-c2nc3cc(C(C)C)ccc3o2)cc1NC(=O)c1cccs1,57% (inactive)
4,Cc1ccc(C2=CC(c3ccccc3F)n3c(nc4ccccc43)N2)cc1C (stereo not given),70% (inactive)
5,O=C(C1CCCCC1)N(Cc1nc2sc3c(c2c(=O)[nH]1)CCCC3)Cc1cccs1,66% (inactive)
6,O=C(CCCn1c(=O)c2sccc2n(Cc2c(F)cccc2Cl)c1=O)NCc1ccccc1,138% (inactive)
7,COc1cccc(CNC(=O)CSc2nc(=O)[nH]c3c2CCC3)c1,80% (inactive)
8,CCN(c1cc(C)cc(C)c1)S(=O)(=O)c1nnc(NC(=O)c2ccco2)s1,52% (inactive)
9,Cc1ccc(Cl)cc1-n1ncc2c(Nc3cccc(C)c3C)ncnc21,82% (inactive)
10,CCOC(=O)CSc1nnc2n(-c3ccccc3)c(=O)c3c4c(sc3n12)COC(C(C)C)C4 (stereo not given),74% (inactive)
11,CCCCSc1nnc2c(n1)OC(c1ccc(Br)s1)Nc1ccccc1-2 (stereo not given),10% (active)
12,O=C(COc1ccc(Cl)cc1)Nc1nnc(S(=O)(=O)N2CCc3ccccc32)s1,6% (active)
13,COc1ccc(CCNC(=O)c2ccc3c(c2)sc2nc(-c4ccccc4)cn23)cc1OC,47% (active)
14,CCOc1ccc(NC(=O)CSc2nnnn2C2CCCC2)cc1,68% (inactive)
15,CCc1ccc(-n2c(=O)c3cccnc3n2CC(=O)Nc2ccccc2C(F)(F)F)cc1,71% (inactive)
16,COc1cc(OC)c(NC(=O)CCn2cccn2)cc1Cl,79% (inactive)
17,CSc1ncc(Cl)c(C(=O)NCc2ccc(C)cc2)n1,84% (inactive)
18,COc1ccc(-c2noc(C3CC(=O)N(c4ccccc4)C3)n2)c(OC)c1 (stereo not given),101% (inactive)
19,COc1ccc(NC(=O)CCc2nnc3n(C)c(=O)c4sccc4n23)cc1Cl,78% (inactive)
20,N#CC(C#N)=Cc1cn(CC(=O)Nc2ccccc2)c2ccccc12,66% (inactive)
21,CCOC(=O)c1nc(Nc2cccc(C)c2)c2ccccc2n1,75% (inactive)
22,CCc1ccccc1NC(=O)c1cc2c(Cl)nc3ccccc3c2s1,42% (active)
23,CCOc1cc(CNC(=O)c2ccc(Cn3c(=O)c4cccn4c4cccnc43)cc2)ccc1OC,52% (active)
24,Nc1ncc(S(=O)(=O)Nc2ccc(F)cc2F)cn1,84% (inactive)

row,Structure (SMILES),survival
1,O=C(CCSCc1ccc(Cl)cc1)NCc1ccc(F)cc1Cl,88% (inactive)
2,Cc1ccc(Nc2c(-c3ccccn3)nc3ccc(Br)cn23)cc1,72% (inactive)
3,CCOC(=O)c1c(S(=O)(=O)N2CCN(c3cccc(C(F)(F)F)c3)CC2)c(C)n(C)c1C,116% (inactive)
4,O=C(Cn1c(=O)nc(-c2ccccc2)c2ccccc21)Nc1cccc(C(F)(F)F)c1,104% (inactive)
5,COc1cccc(NC(=O)c2oc3ccccc3c2NC(=O)c2cc3ccccc3o2)c1,51% (inactive)
6,COc1ccc(Cn2c(=O)[nH]c3cc(C(=O)N4CCN(c5cc(C)ccc5C)CC4)ccc3c2=O)cc1,73% (inactive)
7,CCOc1ccc(NC(=O)CSc2cn(CC(=O)N3CCOCC3)c3ccccc23)cc1,95% (inactive)
8,CCn1c(SCC(=O)c2ccccc2)nnc1-c1ccco1,86% (inactive)
9,Cc1ccccc1Nc1c(-c2ccccc2)nc2cccc(C)n12,98% (inactive)
10,N#C/C(=C\c1ccc(-c2ccc(C(=O)O)cc2)o1)C(=O)Nc1ccccc1C(=O)O,60% (inactive)
11,COc1ccc(-c2nc3ccc(NS(=O)(=O)c4ccc(Cl)cc4)cc3o2)cc1,23% (active)
12,CCc1ccccc1N1CC(c2nc3ccccc3n2CCCCOc2ccccc2)CC1=O (stereo not given),54% (inactive)
13,CC1CCc2c(sc3nnn(CCCCOc4ccc(Cl)cc4)c(=O)c23)C1 (stereo not given),107% (inactive)
14,Cc1cccc(C(=O)Nc2sc3c(c2C(=O)Nc2ccccc2)CCC3)c1,66% (inactive)
15,CCOc1cc(C(=O)Nc2ccc(-c3nc4cc(Cl)ccc4o3)cc2)cc(OCC)c1OCC,67% (inactive)
16,COC(=O)c1c(NC(=O)COc2ccc(Cl)cc2C)sc2c1CCCCC2,68% (inactive)
17,CCCCCSc1nnc2c(n1)OC(c1ccc(C)s1)N(C(C)=O)c1ccccc1-2 (stereo not given),45% (active)
18,CCc1ccc(CN(C(=O)Nc2cccc(Cl)c2)c2ccccn2)cc1,94% (inactive)
19,CCS(=O)(=O)N1CCc2cc(C(=O)Nc3ccc(OC)cc3OC)ccc21,44% (active)
20,Cc1ccc(S(=O)(=O)N2CCc3cc(C(=O)Nc4ccc(C(F)(F)F)cc4)ccc32)cc1,63% (inactive)
21,CCOC(=O)c1cnc2c(C)cc(C)cc2c1NCCN1CCOCC1,32% (active)
22,Cc1ccc(C)c(NC(=O)CSc2nc(=O)n(CCN(C)C)c3c2CCC3)c1,79% (inactive)
23,COc1cccc(Nc2nc3ccc(C(=O)c4ccccc4)cc3n3c(C)nnc23)c1,85% (inactive)
